According to PubChem BioAssay:
Several values for one entry are separate records, joined by “and”; a condition that tells them apart may be missing. Equal values may be shown once. Activity calls are given as the source filed them.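 How the source made its calls, unless noted: active means mean z-score across replicates of 1.96 or higher in either the MELAS or the Rieske mutant cell line; inactive means the rest.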

Columns and labels:
[1] = BT084 cell growth, single and combined drugs, ICGC_MB145, cisplatin and BGB IC40 combos (AID 1671461; in the data active means inhibition above about 80%;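 further: cells exposed to drugs for 96 hours; 0% = vehicle DMSO and 100% = high DMSO full killing control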); conditions: BT084 medulloblastoma cells, drug combinations, stronger effect = higher value
[2] = RCMB18 cell growth, single agent and combined, cisplatin and BGB IC40 combos (AID 1671462; in the data active means inhibition above about 80%;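 further: cells exposed to compound for four days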); conditions: RCMB18 medulloblastoma cells, stronger effect = higher value
[3] = CRL1545 cell growth, single agent and combined, cisplatin and BGB IC20 combos (AID 1671464; in the data active means inhibition above about 80%;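 further: cells exposed to compound for 96 hours before readout; 0% = vehicle DMSO and 100% = high DMSO killing control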); conditions: CRL1545 osteosarcoma cells, stronger effect = higher value
[4] = viability loss with induced miR-34 in A549 – imaging, A549 dox-inducible miR-34, nuclei and caspase counts, primary screen (AID 1347080;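 active means compounds whose cell count with miR-34 switched on is under 0.7 times the count with it off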); conditions: A549 miR-34 inducible, Hoechst nuclei count, 48 h
[5] = MELAS cybrid and Rieske KO viability enhancers – cell-based, MELAS cybrids, Rieske KO mouse fibroblasts, CellTiter-Glo, primary screen (AID 1508586); conditions: low glucose;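 further: z relative to plate mean and SD of compound and empty wells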
[6] = galactose survival enhancers in mitochondrial complex I cybrids – cell-based, galactose medium, ATP luminescence, primary screen (AID 1645843;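 active means z-score of at least 1.8 in each of two replicates, scored against plate mean and spread of sample wells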;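 further: positive z means more ATP and so rescue of galactose-driven cybrid death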); conditions: complex I mutant cybrid cells, 72 h, stronger effect = higher value
[7] = P. berghei load reduction in hepatocytes – cell-based, HepG2, luciferase luminescence, HepG2 viability, primary screen (AID 624349; in the data active means parasite load remaining mostly below about 12%, no sharp cut-off; inactive means mostly above about 10%;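 further: 100% = mean of DMSO negative control wells on the same plate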); conditions: P. berghei liver stage in HepG2, luciferase luminescence, concentration not given here; parasite load remaining: stronger effect = lower value; viability: measured here: HepG2 viability without parasites
[8] = stronger effect = lower value, cell number ratio, induced over uninduced
[9] = measured here: relative caspase fold change +Dox/-Dox
[10] = measured here: total cells with miR-34 induction, stronger effect = lower value
[11] = measured here: total cells without miR-34 induction
[12] = MELAS cybrid survival, CellTiter-Glo 48 h, stronger effect = higher value
[13] = Rieske KO mouse fibroblast survival, CellTiter-Glo 72 h

Cc1cn(C2C=CC(CO)O2)c(=O)[nH]c1=O (stereo not drawn)
inhibition ([1]; at 0.5 µM): -17.7% (inactive) | inhibition ([1]; cisplatin combination, at 0.5 µM): -7.07% | inhibition ([1]; cisplatin combination, at 5 µM): -5.39% | inhibition ([1]; measured here: BGB IC40 combination 0.05 uM, at 0.05 µM): -19.6% | inhibition ([1]; single agent, at 5 µM): -14% | inhibition ([2]; at 0.5 µM): -28.5% (inactive) | inhibition ([2]; cisplatin combo, at 5 µM): -44.1% | inhibition ([2]; measured here: BGB IC40 combination, at 0.05 µM): -19.7% | inhibition ([2]; measured here: combination with cisplatin, at 0.5 µM): -44.8% | inhibition ([2]; single agent, at 5 µM): -28.1% | inhibition ([3]; at 0.5 µM): -40.6% (inactive) | inhibition ([3]; measured here: with BGB IC20 combination, at 0.5 µM): -40.6% | inhibition ([3]; measured here: with cisplatin IC20 combination, at 0.5 µM): -43.7% | inhibition ([3]; single agent, at 0.05 µM): -24.2% | inhibition ([3]; single agent, at 5 µM): -21.8%

O=C(Cn1nc(Cc2ccccc2)c2ccccc2c1=O)NCCc1ccco1
fold change [4, 8]: 0.937 (inactive) | fold change [4, 9]: 0.881 | cell count [4, 10]: 8560 | cell count [4, 11]: 9130 | z-score [5, 12]: 1.48 (inactive) | z-score [5, 13]: 0.664 | z-score [6]: -0.33 (inactive)

CCc1nc(NC(=O)NCCc2nc(-c3ccc(C)cc3)no2)nn1C
fold change [4, 8]: 0.835 (inactive) | fold change [4, 9]: 1.88 | cell count [4, 10]: 7240 | cell count [4, 11]: 8670 | z-score [5, 12]: 1.58 (inactive) | z-score [5, 13]: -0.075 | z-score [6]: 2.27 (active)

Cc1ccc2c(c1)N(Cc1nc(C(C)(C)C)no1)C(=O)CO2
fold change [4, 8]: 1.19 (inactive) | fold change [4, 9]: 0.578 | cell count [4, 10]: 6310 | cell count [4, 11]: 5280 | z-score [5, 12]: -0.543 (inactive) | z-score [5, 13]: -0.423 | z-score [6]: -0.52 (inactive)

CN(C)c1ccc(N=Nc2ccccc2C(=O)O)cc1
fold change [4, 8]: 0.742 (inactive) | fold change [4, 9]: 0.761 | cell count [4, 10]: 2520 | cell count [4, 11]: 3400 | z-score [5, 12]: -1.2 (inactive) | z-score [5, 13]: 0.626 | z-score [6]: -0.36 (inactive)

O=C(O)CNC(=O)NC1CCCCC1
fold change [4, 8]: 0.908 (inactive) | fold change [4, 9]: 0.307 | cell count [4, 10]: 9060 | cell count [4, 11]: 9970 | z-score [5, 12]: 0.384 (inactive) | z-score [5, 13]: -0.24 | z-score [6]: 0.34 (inactive)

Cc1ccc(CN2CCN(c3ncnc4sccc34)CC2=O)cc1
fold change [4, 8]: 0.911 (inactive) | fold change [4, 9]: 1.87 | cell count [4, 10]: 4200 | cell count [4, 11]: 4610 | z-score [5, 12]: -0.0356 (inactive) | z-score [5, 13]: -0.417 | z-score [6]: 3.8 (active)

CO[C@H]1[C@@H]([C@@]2(C)O[C@@H]2CC=C(C)C)[C@]2(CC[C@H]1OC(=O)/C=C/C=C/C=C/C=C/C(=O)O)CO2
parasite load remaining [7]: 21% (inactive) | viability [7]: 104% | fold change [4, 8]: 0.953 (inactive) | fold change [4, 9]: 1.44 | cell count [4, 10]: 6670 | cell count [4, 11]: 7000 | z-score [5, 12]: 0.116 (inactive) | z-score [5, 13]: -0.135 | z-score [6]: -0.585 (inactive)

COc1ccc(C(=O)/C(Br)=C\C(=O)O)cc1
parasite load remaining [7]: 25.4% (inactive) | viability [7]: 107% | fold change [4, 8]: 0.888 (inactive) | fold change [4, 9]: 1.39 | cell count [4, 10]: 9940 | cell count [4, 11]: 11200 | z-score [5, 12]: -0.188 (inactive) | z-score [5, 13]: -0.289 | z-score [6]: -0.925 (inactive)

CCC(=O)OCC(=O)[C@@]1(OC(=O)CC)[C@@H](C)C[C@H]2[C@@H]3CCC4=CC(=O)C=C[C@]4(C)C3(F)[C@@H](O)C[C@@]21C (stereo partly drawn)
parasite load remaining [7]: 19.5% (inactive) | viability [7]: 67% | fold change [4, 8]: 0.837 (inactive) | fold change [4, 9]: 1.41 | cell count [4, 10]: 6650 | cell count [4, 11]: 7940 | z-score [5, 12]: 0.189 (inactive) | z-score [5, 13]: 1.36 | z-score [6]: 0.155 (inactive)

CN1[C@@H](C[C@H](O)c2ccccc2)CCC[C@H]1CC(=O)c1ccccc1
parasite load remaining [7]: 53.1% (inactive) | viability [7]: 128% | fold change [4, 8]: 0.934 (inactive) | fold change [4, 9]: 1.15 | cell count [4, 10]: 9500 | cell count [4, 11]: 10200 | z-score [5, 12]: -0.675 (inactive) | z-score [5, 13]: -0.32 | z-score [6]: 0.205 (inactive)

O=C(OC1CC2CC3C[C@@H](C1)N2CC3=O)c1c[nH]c2ccccc12 (stereo partly drawn)
parasite load remaining [7]: 57.9% (inactive) | viability [7]: 134% | fold change [4, 8]: 0.838 (inactive) | fold change [4, 9]: 1.48 | cell count [4, 10]: 8850 | cell count [4, 11]: 10600 | z-score [5, 12]: -0.0411 (inactive) | z-score [5, 13]: -0.329 | z-score [6]: 1.09 (inactive)

CCCCC(C)(O)C/C=C/[C@H]1[C@H](O)CC(=O)[C@@H]1CCCCCCC(=O)OC (stereo partly drawn)
parasite load remaining [7]: 25.9% (inactive) | viability [7]: 64% | fold change [4, 8]: 1.01 (inactive) and 0.901 (inactive) | fold change [4, 9]: 1.23 and 1.3 | cell count [4, 10]: 5920 and 9930 | cell count [4, 11]: 5880 and 11000 | z-score [5, 12]: -0.242 (inactive) and 0.112 (inactive) | z-score [5, 13]: -0.698 and -0.238 | z-score [6]: 0.245 (inactive)

CC#CCC(C)[C@H](O)/C=C/[C@@H]1[C@H]2C/C(=C/CCCC(=O)O)C[C@H]2C[C@H]1O (stereo partly drawn)
parasite load remaining [7]: 12.8% (inactive) | viability [7]: 77.5% | fold change [4, 8]: 0.876 (inactive) | fold change [4, 9]: 1.59 | cell count [4, 10]: 8850 | cell count [4, 11]: 10100 | z-score [5, 12]: -0.239 (inactive) | z-score [5, 13]: -0.923 | z-score [6]: 0.275 (inactive)

C=C1/C(=C/C=C2/CCC[C@]3(C)[C@@H]([C@H](C)CCCC(C)C)CC[C@@H]23)C[C@@H](O)C[C@@H]1O
parasite load remaining [7]: 43.3% (inactive) | viability [7]: 115% | fold change [4, 8]: 0.847 (inactive) | fold change [4, 9]: 0.894 | cell count [4, 10]: 8220 | cell count [4, 11]: 9710 | z-score [5, 12]: 0.628 (inactive) and 0.37 (inactive) | z-score [5, 13]: 0.674 and -0.198 | z-score [6]: -2.23 (inactive)

Nc1nc(=O)n([C@@H]2CS[C@H](CO)O2)cc1F
parasite load remaining [7]: 56.6% (inactive) | viability [7]: 160% | fold change [4, 8]: 0.911 (inactive) | fold change [4, 9]: 1.49 | cell count [4, 10]: 10100 | cell count [4, 11]: 11100 | z-score [5, 12]: 0.34 (inactive) and -0.461 (inactive) | z-score [5, 13]: -0.0583 and -0.327 | z-score [6]: 0.88 (inactive)
